Reference: PubChem BioAssay (Tox21)
Records with an inconclusive call do not appear. Entries that show only a call come without a potency. Values without a mark were called inactive. The source made the active and inactive calls. The call rests on the fitted dose curve; in most records, active means well fitted cell-killing curve with a large enough effect in the repeat runs; inconclusive means weak or mixed curves, or effect the other way; inactive means flat fitted curve, though single readings scatter.

experiment: qHTS RealTime-Glo MT Cell Viability Assay in HEK293 cells - 8 hour (AID 1224887); details: RealTime-Glo luminescence; series mostly up to 76.8 µM; further: nearly all actives have a fitted effect of over 50% in size; on activity change, negative = cytotoxicity: top concentration of the series differs between compounds
Excerpt: U.S. Tox21 Program National Center for Advancing Translational Sciences [NCATS] NIH Chemical Genomics Center [NCGC] U.S. Environmental Protection Agency [EPA] National Institutes of Environmental Health Sciences [NIEHS] National Toxicology Program [NTP] U.S. Food and Drug Administration [FDA] Tox21 Assay Overview: Measure of cell viability is critical in the cell-base assay. Analysis of cell viability is necessary for the characterization of cell responses to cytotoxic drugs and environmental stress. A RealTime-Glo MT Cell Viability Assay to monitor cell viability in real time of continues cell culture during 40 hours of compound treatment was used to screen Tox21 10K library compounds in Hek293 cells. The RealTime-Glo MT Cell Viability Assay is a nonlytic, homogeneous, bioluminescent method to measure cell viability in real time using a simple, plate-based method. The assay involves adding NanoLuc luciferase and a cell-permeant prosubstrate to cells in culture. Viable cells reduce the proprietary prosubstrate to generate a substrate for NanoLuc luciferase. This substrate diffuses from cells into the surrounding culture medium, where it is rapidly used by the NanoLuc Enzyme to produce a luminescent signal. The signal correlates with the number of viable cells, making the assay well suited for cytotoxicity studies.
Tox21 Assay Protocol Summary: The mixture of Hek293 cell suspension and reagents were dispensed at 600cells/6 ul/well in 1536-well tissue culture treated black solid bottom plates using a Multidrop dispenser. After the assay plates were incubated at a 37 C/5% CO2 incubator for 5 hours, 23 nL of compounds dissolved in DMSO, positive and negative controls was transferred to the assay plate by a pintool work station. The plates were incubated at 37 C for 40 hours. The luminescence intensity were measured at 0h, 8h, 16h, 24h, 32h and 40h time points using ViewLux plate reader during compound treatment.
Potency means the concentration at half of the fitted maximal effect.

Compound | Potency | activity change, negative = cytotoxicity
CC/C=C\CCO | inactive | –
CCCCCCCCCC(C)C=O (stereo not given) | inactive | –
CCCC1CCOC(C)S1 (stereo not given) | inactive | –
CC(=O)Nc1ccn(C2COC(COC(=O)c3ccccc3)O2)c(=O)n1 (stereo not given) | inactive | –
Cc1ccc2c(Cl)cc(Cl)c(O)c2n1 | inactive | –
Nc1cccc2c(=O)[nH][nH]c(=O)c12 | inactive | –
CC(=O)S[C@H](C(=O)N[C@H]1Cc2ccccc2[C@H]2CCC[C@@H](C(=O)O)N2C1=O)C(C)C | inactive | –
C(/C=C/C=C/Nc1ccccc1)=Nc1ccccc1 | inactive | –
CCCC(=O)OCCC(C)C | inactive | –
CC(CC(C#N)(c1ccccc1)C(C)C)N(C)C (stereo not given) | inactive | –
Oc1ccc(Oc2ccccc2)cc1 | 16.5 µM (active) | –
CC(C)(C)c1cc(C=O)cc(C(C)(C)C)c1O | inactive | –
CCCCCO | inactive | –
C=CC(=O)OCCCCCCCCCC | inactive | –
COc1ccc(/C=C/S(=O)(=O)NC(=O)c2ccc(C)cc2Cl)cc1 | inactive | –
OCCCO | inactive | –
O=C(N[C@@H](Cc1ccccc1)[C@@H](O)C(=O)N1C[C@@H](O)[C@@H](O)C1)c1cc2cc(Cl)ccc2[nH]1 | inactive | –
C[C@]12CCC(=O)C=C1[C@@H]1C[C@@H]1[C@H]1[C@@H]3[C@@H]4C[C@@H]4[C@@]4(CCC(=O)O4)[C@@]3(C)CC[C@@H]12 | inactive | –
CC(COc1ccccc1)NC(C)C(O)c1ccc(O)cc1 (stereo not given) | inactive | –
O=C(O)CCc1nc2ccccc2[nH]1 | inactive | –

Compound | Potency | activity change, negative = cytotoxicity
c1ccc(-c2ccc(-c3ccccc3)cc2)cc1 | – | 0.793% [at 15.8 µM]
O=C(O)c1cccc(C(=O)O)c1C(=O)O | inactive | –
O=C(O)CNc1ccccc1 | inactive | –
Nc1ncnc2c1ncn2[C@@H]1O[C@H](CO)[C@@H](O)[C@H]1O | inactive | –
CCN(CC)CC(=O)OCC(=O)[C@@]1(O)CC[C@H]2[C@@H]3CCC4=CC(=O)CC[C@]4(C)[C@H]3[C@@H](O)C[C@@]21C | inactive | –
COc1ccc(C(=O)Nc2ccccc2)cc1[N+](=O)[O-] | 24.7 µM (active) | –
O=Cc1ccc(Cl)c([N+](=O)[O-])c1 | inactive | –
CCCCCCCCCCCCCCCCN | inactive | –
C/C=C1\[C@H]2C=C(C)C[C@]1(N)c1ccc(=O)[nH]c1C2 | inactive | –
CCC(C(=O)O)c1ccc(N2Cc3ccccc3C2=O)cc1 (stereo not given) | inactive | –
Nc1nc(Cl)nc2c1ncn2[C@H]1C[C@H](O)[C@@H](CO)O1 | inactive | –
CO[C@@H]1COCC[C@@H]1N[C@@H]1CC[C@@](C(=O)N2CCc3ncc(C(F)(F)F)cc3C2)(C(C)C)C1 | 15.4 µM (active) | –
CCOc1cc(OCC)c(C(C)=O)cc1OCC | 19.2 µM (active) | –
CC(=O)c1cccnc1 | inactive | –
Cc1nc(C)c(C)nc1C | inactive | –
O=C(OC1C[C@H]2CC[C@@H](C1)[N+]21CCCC1)C(O)(c1ccccc1)c1ccccc1 (stereo not given in full) | inactive | –
O=C(O)COCC(=O)O | inactive | –
COc1ccc(/C=C/c2cc(OC)cc(=O)o2)cc1 | inactive | –
C[C@H](N)C(=O)N[C@@H](C)C(=O)NC1[C@H]2CN(c3nc4c(cc3F)c(=O)c(C(=O)O)cn4-c3ccc(F)cc3F)C[C@@H]12 (stereo not given in full) | inactive | –
CC(C(=O)O)c1ccc2c(c1)Cc1cccnc1O2 (stereo not given) | inactive | –
